# Hit rate of the full screen: of about 290,000 compounds, about 2,700 (0.93%) were called active. What follows is part of a selection rich in actives, with near analogues and random picks from the rest. Values without a mark were called inactive.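 The calls were made as follows: active = inhibition above the screen-wide mean plus 3 SD, computed separately per campaign (cut at about 16% in these data); inactive = the rest.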
# System: Heat shock protein HSP 90 (rabbit reticulocyte lysate; luciferase refolding)
# Assay: HSP90 inhibitors, primary screen, cell lysate, luminescence (AID 1789);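 also: 0% = DMSO wells and 100% = 60 µM geldanamycin wells; inhibitors lower the luminescence because luciferase stays unfolded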
# Details: 3 h, at 5.6 µM, stronger effect = higher value
row,SMILES,inhibition
1,CCc1ccc(NC(=O)CN2CCC(C(=O)c3ccc(OC)cc3)CC2)cc1,0.9%
2,Cc1ccc(C(=O)O/N=C(\N)c2ccccn2)cc1Cl,42.5% (active)
3,O=C(NC1CCCCC1)C1c2ccccc2C(=O)N1Cc1ccco1 (stereo not drawn),-0.31%
4,CNC(=O)CN1C(=O)NC(c2ccccc2)(c2ccccc2)C1=O,3.3%
5,COc1ccc(Cc2cc(-c3ccc(F)cc3)n[nH]c2=O)cc1,-1.15%
6,CC1(c2ccccc2)CC(C)(C)N(C(=O)c2cc([N+](=O)[O-])cc([N+](=O)[O-])c2)c2ccccc21 (stereo not drawn),-2.72%
7,O=C(NCCc1ccc(Cl)cc1Cl)c1cc([N+](=O)[O-])c[nH]c1=O,-4.08%
8,O=S(=O)(Cc1cc(Cl)nc(-c2cccnc2)n1)c1ccccc1,-1.01%
9,COc1cccc(OCCOc2cccc(/C=N/n3cnnc3)c2)c1,10.3%
10,Oc1ccc(-c2onc3ccc(Cl)cc23)cc1,-0.76%
11,CCc1ccccc1OCC(=O)Nc1ccc2c(c1)OCCO2,-5.09%
12,COc1ccc(CNC(=O)/C(C#N)=C/c2cccc(OC)c2OC)cc1,31.1% (active)
13,Cc1cccc(C(=O)OC(C)CN2CCN(C)CC2)c1 (stereo not drawn),17.2% (active)
14,Cc1ccc2c(N)c(C(=O)c3ccccc3)sc2n1,1.67%
15,COc1cc(SC)ccc1C(=O)NCCOc1ccccc1Cl,3.08%
16,O=C(Cn1ncc(N2CCCC2)c(Br)c1=O)c1ccc(Cl)cc1,-0.91%
17,CC(C)(C)NCc1cc(Br)ccc1OC1CCCC1,-2.93%
18,COC(=O)c1sc(NC(=O)c2csc3c2CCCC3)nc1C,35.7% (active)
19,Oc1ccc2ccccc2c1N=Nc1nccs1,16.9% (active)
20,COc1ccc(NC(=O)C/C(C)=N/NC(=O)c2cnccn2)cc1Cl,-1.56%
21,COc1ccc(N2C(=O)NC(NS(=O)(=O)c3ccc(Cl)cc3)(C(F)(F)F)C2=O)cc1 (stereo not drawn),1.44%
22,COc1ccc(OCc2cccc(C(=O)N3CCCC3)c2)cc1,12.3%
23,CCOc1ccc(-c2nnc(-c3ccco3)o2)cc1,30.8% (active)
24,Cc1cccc(NC(=O)/C=C/c2ccc3c(c2)OCO3)n1,22.8% (active)
25,CCC1Oc2ccccc2N(CC(=O)NCCCN2CCN(CC)CC2)C1=O (stereo not drawn),-0.16%

row,SMILES,inhibition
1,CN(C)c1ccc(-n2cccc2/C=N/n2cnnc2)cc1,54.3% (active)
2,COc1cccc(/C=C2\C=C(c3ccc(C)cc3)OC2=O)c1OC(C)=O,-2.84%
3,O=C(CCc1c[nH]c2ccccc12)NCCOc1ccccc1,-0.52%
4,Cc1ccc(-c2cn3cc([N+](=O)[O-])ccc3n2)cc1,26.2% (active)
5,Cc1sc2nc(COC(=O)C(NC(=O)c3ccc(Cl)cc3Cl)C(C)C)[nH]c(=O)c2c1C (stereo not drawn),-3.91%
6,c1ccc(-c2noc(-c3cccs3)n2)nc1,21.2% (active)
7,Cc1cc(C)nc(SCC(=O)c2ccc(Cl)cc2)n1,-0.36%
8,O=C(OCC(=O)c1c[nH]c2ccccc12)c1cccc(O)c1,-4.88%
9,O=c1c2ccccc2nc2n1C1(CCCCC1)Cc1ccccc1-2,4.03%
10,CCc1ccc(NC(=O)NC(C)c2ccc3c(c2)OCO3)cc1 (stereo not drawn),1.03%
11,Cc1c(C(=O)N(C)CCc2cnn(C)c2)oc2c(F)cccc12,-3.1%
12,Cc1cccnc1CCNC(=O)C1CCC(=O)N(Cc2cccc(F)c2)C1 (stereo not drawn),-3.21%
13,CCN(CC)S(=O)(=O)c1ccc(-c2cn3ccc(C)cc3n2)cc1,1.15%
14,COc1ccc(NC(=O)NCc2ccc3c(c2)OCO3)c(OC)c1,-7.38%
15,O=C(Nc1ccn(Cc2ccccc2)n1)c1n[nH]c([N+](=O)[O-])c1Cl,22.3% (active)
16,OC(c1nc2ccc(F)cc2[nH]1)C(O)c1nc2ccc(F)cc2[nH]1 (stereo not drawn),-4.25%
17,Cc1c(CNCCc2ccccc2)c(C(=O)O)c(C)n1-c1ccccc1,1.5%
18,Cc1ccc(S(=O)(=O)N(CCCN(C)C)Cc2ccc3c(c2)OCO3)cc1,-1.45%
19,Nc1cc(N2CCCCCC2)c2nonc2c1[N+](=O)[O-],0.32%
20,CCOCCOC(=O)C1=C(C)NC(=O)NC1c1ccc2c(c1)OCO2 (stereo not drawn),-3.33%
21,CCCCNC(=O)C(=O)c1ccccc1NC(C)=O,4.09%
22,COc1ccc(C(=O)N[C@H](C(=O)NCc2ccccc2)C(C)C)cc1,-4.29%
23,O=C(NC1CCCCCCC1)c1cccs1,-3.45%
24,O=C(N/N=C/c1ccoc1)c1ccc(Cl)cc1Cl,-0.55%
25,Cc1cccc(N=C2NN=C(c3c[nH]c4ccccc34)CS2)c1,8.26%

row,SMILES,inhibition
1,C/C(=N\NC(=O)Cc1ccc(Cl)cc1)c1ccccn1,1.95%
2,Nc1ccc(-c2nnc(-c3ccccc3)o2)cc1,20.3% (active)
3,NC(=NC(=O)c1ccccc1)N1CCOCC1,-2.45%
4,Cc1cnc(NC(=O)c2ccc(Cl)nc2)s1,-0.28%
5,CCC1(CC)NC(=O)N(Cc2nc3ccccc3s2)C1=O,1.16%
6,C/C(=N\NC(=O)c1ccccc1F)c1ccccn1,21.6% (active)
7,COc1cc(/C=N/Nc2nn3cnnc3c3ccccc23)cc(OC)c1OC,-1.69%
8,COc1ccc(C(=O)/C=C/Nc2ccccn2)cc1,65.4% (active)
9,COc1ccc(-c2cc(C(=O)N3CCN(c4ccc(F)cc4)CC3)no2)cc1,-0.04%
10,COc1ccc(C)cc1NC(=O)CSc1ccc(Cl)cc1,1.35%
11,CSCCC(C(=O)NC1=NCCS1)N1C(=O)c2ccccc2C1=O (stereo not drawn),33.2% (active)
12,COc1ccc(OCc2cc(C(=O)NCC3(C)COC3)no2)c(Cl)c1,-3.93%
13,CCOC(=O)c1c(-c2ccc(C)cc2)csc1/N=C(\C)C1=C(O)c2ccccc2C1=O,-2.27%
14,COc1ccccc1-c1cnn2c(N3CCOCC3)cc(C)nc12,3.53%
15,COc1ccc(N=Nc2c(-c3ccc(OC)cc3)[nH]oc2=O)cc1,0.28%
16,O=C(Nc1ccc(CN2CCOCC2)cc1)c1cc(Cl)ccc1Cl,-0.42%
17,CN(C)c1ccc(C2N(C)C(=O)c3ccccc3N2C)cc1 (stereo not drawn),4.78%
18,COc1ccc(N(CC(=O)Nc2cc(OC)cc(OC)c2)S(=O)(=O)c2c(C)n[nH]c2C)cc1,-1.64%
19,CCN(CC)CCN1C(=O)C(=O)/C(=C(/O)c2ccc(OC)c(OC)c2)C1c1ccccn1 (stereo not drawn),0.07%
20,O=C(Oc1ccc(-c2nc(-c3ccccn3)no2)cc1)c1ccccc1,3.06%
21,Cc1ccc2nc(-c3ccc(Br)cc3)cn2c1,75.1% (active)
22,COc1ccc(C(=O)O/N=C(\N)c2ccccn2)cc1[N+](=O)[O-],-3.48%
23,CCOC(=O)c1cc(Sc2ccccc2N)cc(C(=O)OCC)n1,7.9%
24,CCOc1ccccc1NS(=O)(=O)c1c[nH]c(C(=O)OC)c1,-0.36%
25,C/C(=N\Nc1nncc2ccccc12)c1ccc(Cl)c([N+](=O)[O-])c1,3.18%

row,SMILES,inhibition
1,COc1ccc(C(=O)NCCn2nc(C)cc2C)cc1OC1CCN(C(C)=O)CC1,0.85%
2,Cc1cccc(NC(=O)Nc2ccc(OCc3ccccc3)cc2)n1,-4.5%
3,Cc1ccc2[nH]c3c(=O)n(CC(=O)NCCc4ccc(Cl)cc4)ncc3c2c1,-1.14%
4,COc1cccc(C(=O)NNC(=O)/C=C/c2ccccc2)c1,-8.89%
5,O=C(/C=C/c1cnc2ccccc2n1)NC1CCCCCC1,-4.23%
6,Cc1cccc(CCNC(=O)Cn2ncc3c([nH]c4ccc(C)cc43)c2=O)c1,20.9% (active)
7,COc1ccc(-n2ncc3c2CC(C)(C)CC3NC(=O)CCc2c(C)nn(C)c2C)cc1 (stereo not drawn),-4.92%
8,CN(Cc1ccccc1)C(=O)C1CCCN(c2ncnc3c2nc2n3CCCCC2)C1 (stereo not drawn),-4.53%
9,OC(c1nc2ccccc2[nH]1)C(O)C(O)C(O)c1nc2ccccc2[nH]1 (stereo not drawn),-0.14%
10,COCCn1c(N)c(NCc2ccccc2)c(=O)[nH]c1=O,7.03%
11,CCOC(=O)N1CCN(C(=O)C(=O)Nc2sc3c(c2C#N)CC(C)(C)OC3)CC1,-2.63%
12,CC(NCc1cccs1)C(=O)Nc1cc(Cl)cc(Cl)c1 (stereo not drawn),3.33%
13,O=C(CN1CCN(C(=O)C2CCCO2)CC1)Nc1c(Cl)cccc1Cl (stereo not drawn),-1.9%
14,O=C(Nc1cccnc1)c1cccc(S(=O)(=O)N2CCCC2)c1,-0.49%
15,O=C(CSC(=S)N1CCOCC1)c1cc(Br)cc(Br)c1O,-0.31%
16,CCOc1ccc(N/C=C/C(=O)c2ccccc2)cc1,51% (active)
17,O=C(Nn1cnc2ccccc2c1=O)c1ccccc1,-3.95%
18,O=C(Nc1ccccc1)c1ccc2c(c1)OCCCO2,31.5% (active)
19,Cc1ccc(-c2cn3cc(C)ccc3n2)cc1,84.1% (active)
20,CCCS(=O)(=O)N1CCCC(C(=O)NCCN2CCCCC2C)C1 (stereo not drawn),20.8% (active)
21,COc1ccc(C)cc1NC(=O)CNCc1cccs1,9.78%
22,COc1ccc(-c2cc(=O)oc3cc(OC(C)C(=O)Nc4ccc(CN5CCOCC5)cc4)ccc23)cc1 (stereo not drawn),-1.3%
23,CC(C)(C)c1ccc(C(=O)NCCn2c(N)c(C#N)c3nc4ccccc4nc32)cc1,2.15%

# From PubChem BioAssay AID1789 (The Scripps Research Institute Molecular Screening Center, 2009)
